Here are results for 77 compounds from ChEMBL document CHEMBL4513216, “Probing the Open Global Health Chemical Diversity Library for Multistage-Active Starting Points for Next-Generation Antimalarials” (ACS Infect Dis, 2020).

Among all 69,000 compounds or so, about 8,600 (12%) showed an effect of 50% or more. The sample holds strong results, similar compounds and a random draw of the others, so the mix is not that of the screen.

The experiment has as its system Plasmodium berghei. As to the kind of experiment: Screen against P. berghei liver stage (PbLuc), transformed with Luciferase, at 10uM. Particulars: tested at 10 uM. The experiment is classed as functional, HepG2.
As for `CN1CCN(Cc2cn3c(n2)CN(Cc2ccccn2)CC3)CC1`, the INHIBITION came to 24.9%.

Regarding `Cc1nn(C)c(C)c1-c1ccnc(N2CCCN(CC(C)C)CC2)n1`, the INHIBITION is 24.3%.

For `CC(=O)N1[C@H](CN(C)C)C[C@@H]2CN(C(=O)c3cncc(C)c3)CC[C@@H]21`, the INHIBITION is recorded as 23.5%.

Consider `CC(C)(C)OC(=O)NC1CCC(NC(=O)c2ccc[nH]2)CC1` (configuration not stated), for which the INHIBITION amounted to 12.7%.

Consider `Cc1cc(CNC2CCCN(Cc3noc(C4CC4)n3)C2)on1` (configuration not stated), for which the INHIBITION is recorded as 46.2%.

For the compound `O=C(CC1=CSC2=NCCCN12)N1CCCCC1c1cccc(F)c1` (configuration not stated), the INHIBITION was 32.3%.

With `COc1cc(N2CC[C@@H](OC)[C@@H]2Cc2ccccc2)ncn1`, the INHIBITION is recorded as -30%.

On to `CCNc1cc2c(nn1)CCN(C(=O)C(C)c1c(C)noc1C)C2` (configuration not stated), for which the INHIBITION stood at 31.9%.

As to `Cc1cnn(C2CN(CC(=O)NCCOc3ccccc3)C2)c1`, the INHIBITION is 3.15%.

Consider `CC(=O)Nc1nc(C2CCN(C(=O)Cc3ccccc3)CC2)cs1`, for which the INHIBITION was found to be 0.301%.

Regarding `Cc1cnc(N2CCC3(CC2)CCN(c2cncnc2)C3=O)nc1`, the INHIBITION turned out to be 40.8%.

In the case of `CCn1ccnc1CN1CCC(CCC(=O)Nc2ccccc2Cl)CC1`, the INHIBITION came to 71.8%.

Consider `CCN(Cc1ccoc1)C(=O)NC1CCN(CC2CCCC2)CC1`, for which the INHIBITION is on record as 48.5%.

As to `CCc1cc(-c2nccn2-c2ccccc2CN2CCOCC2)on1`, the INHIBITION was -4.51%.

As for `O=C(COc1ccc(Cl)cc1)Nc1cnc(N2CCOCC2)nc1`, the INHIBITION stood at 52.7%.

Take `CCn1c(C2CCNCC2)nn(CCn2ccc(C)n2)c1=O`: the INHIBITION is 21.1%.

With `CCCc1nc(N2CCN(Cc3ccccn3)CC2)c2cnn(C)c2n1`, the INHIBITION stood at 27.6%.

`COc1cccc(CC(=O)N2CCC(NCc3c[nH]nc3C)CC2)c1`: the INHIBITION is -17.35%.

Consider `COc1c(C2CCCN2Cc2csc(C(C)C)n2)c(C)nn1C` (configuration not stated), for which the INHIBITION is on record as 20.1%.

With `FC(F)(F)CCc1ccnc(N2CCN(Cc3ccccn3)CC2)n1`, the INHIBITION stood at 25.5%.

As for `CC(=O)Nc1ncc(S(=O)(=O)Nc2ccc(F)cc2)s1`, the INHIBITION was -6.32%.

As to `CC(C)c1ncncc1C(=O)NCCN1CCOCC1`, the INHIBITION worked out at -1.33%.

Turning to `Cc1cc(C)n(-c2ccccc2NC(=O)NCCS(=O)(=O)CC(C)C)n1`, the INHIBITION is recorded as 32.5%.

For the compound `Cc1ncsc1C(=O)NCc1ccnc(N2CCN(C)CC2)c1`, the INHIBITION was found to be 12.85%.

Regarding `COCCn1ccc2c(NC(=O)c3n[nH]c4c3CCC4)cccc21`, the INHIBITION is recorded as 9.57%.

As for `Cn1nc2c(c1NC(=O)c1ccc(Cl)s1)CCC2`, the INHIBITION is recorded as -57.9%.

Consider `COc1ccccc1C(=O)NCCC(=O)Nc1c(C)nn(C)c1C`, for which the INHIBITION is reported as 51.8%.

Regarding `Cc1ccsc1CN(Cc1nc2c(cnn2C)c(=O)[nH]1)C(C)C`, the INHIBITION was 31.533%.

Take `Cc1cc(C)c2cc(CNCc3ccco3)c3nn(C)c(=O)n3c2c1`: the INHIBITION is reported as 60.4%.

`COCCNc1cc(C(=O)N2CCOCC2)nc(C)n1`: the INHIBITION was determined as 8.24%.

For `COc1cccc([C@H]2CN(C(=O)c3ccccc3)[C@@H]3CCCN[C@H]23)c1`, the INHIBITION was determined as 55.6%.

Turning to `COC(=O)c1ccc(OC)c(Cn2cc(N)cn2)c1`, the INHIBITION stood at 18.9%.

`COc1ccc([C@@H]2NC(=O)N[C@H]3OCCC[C@H]32)cc1`: the INHIBITION came to 42.1%.

As for `CCCc1nnc(NC(C)c2ccc3c(c2)OCCO3)o1` (configuration not stated), the INHIBITION is reported as 53.9%.

On to `Cc1nc(-c2c(-c3ccccc3)ncn2CCCN2CCOCC2)c[nH]1`, for which the INHIBITION is listed as 27.6%.

Take `CC(C)NC(=O)c1cc2c(s1)CCN2c1ncccn1`: the INHIBITION was -21.3%.

In the case of `O=C(N1CCCC1)N1Cc2nccn2CC(COc2cccnc2)C1` (configuration not stated), the INHIBITION stood at -21.1%.

In the case of `Fc1cccc(CN2C[C@@H]3CN(c4ncccn4)C[C@@H]3C2)c1`, the INHIBITION is 28.5%.

Take `CCc1noc(C2CCCCN2C(=O)c2cccnc2)n1` (configuration not stated): the INHIBITION is -8.9%.

Take `O=C(NC1CCC1)C1=NOC2(CCN(Cc3ccco3)C2)C1` (configuration not stated): the INHIBITION was determined as 64.9%.

Take `COc1cc2cc3c(nc2cc1OC)OCCN(CC1CC1)C3`: the INHIBITION is -7.66%.

In the case of `Cn1cc(C(=O)N2CCCC(Cc3nccs3)C2)cn1` (configuration not stated), the INHIBITION was 20.2%.

In the case of `OCCOCc1nnn2c1CN(c1ncccn1)CCC2`, the INHIBITION is 43.8%.

Regarding `Cc1nccc(NCc2cncc3c2CCN(CC2CCOC2)C3)n1` (configuration not stated), the INHIBITION was 91.9%.

As for `CN(CC1CCCCO1)c1nc(-c2cccnc2)nc2c1CCNC2` (configuration not stated), the INHIBITION amounted to 72.3%.

For the compound `CN1CCN(CC2CN(CC3CC3)Cc3nccn3C2)CC1` (configuration not stated), the INHIBITION was 19.4%.

As to `CC(c1ccncc1)N(C)C(=O)NCCOc1ccc(C#N)cc1` (configuration not stated), the INHIBITION is 34.7%.

Consider `COc1c(Br)c(C(=O)NC2CC2)nn1C`, for which the INHIBITION is 33.3%.

Consider `COCCC(=O)NCC(O)c1c(F)cccc1F` (configuration not stated), for which the INHIBITION is -2.92%.

For the compound `CC(=O)Nc1nc(C(=O)N2CCCC(n3nc(C)cc3C)C2)cs1` (configuration not stated), the INHIBITION stood at 57.8%.

For the compound `CNc1ncccc1C(=O)N1CCCC2(C1)C(=O)N(C)c1ccccc12` (configuration not stated), the INHIBITION was -4.35%.

As for `COc1c(C2CCCN2C(=O)c2cccc(C)n2)c(C)nn1C` (configuration not stated), the INHIBITION is given as 1.78%.

For `CC1(C)CC(C(=O)N2CCC3(CCC(=O)N(C4CC4)C3)CC2)CCO1` (configuration not stated), the INHIBITION is 53.3%.

Turning to `O=C(N1CCOCC1)N1CCc2ncnc(NC3CCC3)c2CC1`, the INHIBITION was found to be -2.35%.

As for `Cc1noc(C(C)C)c1C(=O)NCc1ccc2c(c1)OCCO2`, the INHIBITION is reported as -28.4%.

Turning to `COc1ccc(C)cc1CN(Cc1ncc(C)o1)C1CCN(C)C1` (configuration not stated), the INHIBITION came out at 23.7%.

For `COc1ccc(CN(C)[C@@H]2COC[C@H]2c2ccc(F)cc2)c(OC)c1`, the INHIBITION came to 59.9%.

With `Cc1cc(C)n(CCC(=O)N2CCCC(c3cc(C(N)=O)[nH]n3)C2)n1` (configuration not stated), the INHIBITION is 16.8%.

With `CCCc1noc(C2CCN(C(=O)C3CCCO3)CC2)n1` (configuration not stated), the INHIBITION is 13.9%.

As to `Cc1cncc(C2CCN(C(=O)c3ccc(-n4cccn4)nc3)CC2)n1`, the INHIBITION is given as -35.5%.

Take `CCC(NC(=O)C1CCN(S(C)(=O)=O)CC1)c1ccc(OC)c(C)c1` (configuration not stated): the INHIBITION is 23.5%.

As for `Cc1cccc(CN2CCOCC2c2[nH]ncc2C)n1` (configuration not stated), the INHIBITION is listed as 31.9%.

Turning to `Cc1nc2cc(OCc3nc(C(=O)NC(C)(CO)CO)co3)ccc2s1`, the INHIBITION turned out to be 74.5%.

With `CCN(C)C[C@@H]1CN(C(=O)NC2CCCCC2)C[C@@H]1CO`, the INHIBITION is 24.5%.

`CCOc1c(Cl)cccc1NCc1cc(C)on1`: the INHIBITION is -10.2%.

On to `CC1CCN(C(=O)c2cn(-c3ccc(C(F)(F)F)cn3)nn2)CC1`, for which the INHIBITION is given as 2.55%.

Regarding `Cn1c(=O)c2cc(C(=O)NCCOCC(F)(F)F)ccc2n(C)c1=O`, the INHIBITION was determined as 27.8%.

For the compound `Cn1ccnc1C(=O)N1CCOC(Cc2ccc(Cl)cc2)C1` (configuration not stated), the INHIBITION was 47.2%.

Take `CC(C)(C)n1cc(C(=O)O)c(-c2ccc(F)cc2F)n1`: the INHIBITION was determined as 68.3%.

As to `CSC1=Nc2c(cnn2-c2ccccc2)C2=NCCCN12`, the INHIBITION was found to be 73.9%.

As to `CCn1cc2c(n1)CN(C(=O)c1ccncc1)CC2COCC1CC1` (configuration not stated), the INHIBITION came to -30.1%.

In the case of `CCN1C[C@@H]2CN(C(=O)C3CC=CC3)C[C@@H]2C1=O`, the INHIBITION was 15.7%.

For the compound `CCCc1cc(CN(C)C2CC(C)(C)NC(C)(C)C2)n[nH]1`, the INHIBITION was 11.6%.

As to `Cc1ncsc1C(=O)NCCNc1ncccn1`, the INHIBITION is 34.7%.

Regarding `N#Cc1c(F)cccc1N1CCC(NS(=O)(=O)c2cccs2)CC1`, the INHIBITION was 24%.

Take `Cc1cccc(OCCC(=O)N2CCCN(CC(N)=O)CC2)c1C`: the INHIBITION came out at 55.9%.

In the case of `Cc1ccoc1C(=O)N1Cc2c(Cn3ccnc3)nn(C)c2C1`, the INHIBITION was 39.2%.
